Assay results from PubChem BioAssay AID720641 (ICCB-Longwood Screening Facility, Harvard Medical School, 2013).
In all, about 170,000 compounds went through this assay and about 900 (0.53%) were called active.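 The calls were made as follows: active = relative growth at most 50% at the other temperature and 20+ points below 30 °C, or under 10% at both; inactive = the rest, inconclusive results apart.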 This excerpt belongs to a sample that is enriched for actives.

Assay: Staphylococcus aureus RN4220 growth blockers – two temperatures, LtaS inhibitor project, primary screen (AID 720641)
Settings: S. aureus RN4220 growth, OD600, 20 h, 42 °C, stronger effect = lower value

## CCc1ccc(NC(=O)Nc2ccccc2)cc1
  relative growth: 93.4% (inactive)
Measured here: growth at 30 °C
  relative growth: 96.9%

## N#Cc1ccc(OCC(=O)N=Nc2[nH]c(N)c3ccccc23)cc1
  relative growth: 104% (inactive)
Measured here: growth at 30 °C
  relative growth: 101%

## CC(=O)Nc1nc(C)c(Cc2ccccc2)c(=O)[nH]1
  relative growth: 106% (inactive)
Measured here: growth at 30 °C
  relative growth: 86.1%

## Cc1cccc(OC(=O)Nc2ccccc2)c1
  relative growth: 102% (inactive)
Measured here: growth at 30 °C
  relative growth: 91.2%

## CCOC(=O)c1c(NC(=O)C(F)(F)F)sc2c1CCCC2
  relative growth: 101% (inactive)
Measured here: growth at 30 °C
  relative growth: 93.2%

## COc1cc(NC(=O)c2cc3ccc4cccnc4c3[nH]2)cc(OC)c1OC
  relative growth: 90.5% (inactive)
Measured here: growth at 30 °C
  relative growth: 89.8%

## Cc1cnc(C(=O)OCc2cc(=O)n3ccsc3n2)cn1
  relative growth: 86.6% (inactive)
Measured here: growth at 30 °C
  relative growth: 101%

## c1ccc(NC2CCCCC2)cc1
  relative growth: 104% (inactive)
Measured here: growth at 30 °C
  relative growth: 103%

## O=C(CCCN1C(=O)CSc2ncccc21)N1CCCCC1
  relative growth: 98.9% (inactive)
Measured here: growth at 30 °C
  relative growth: 84.5%

## O=C(Cc1n[nH]c(=O)c2ccccc12)N/N=C/c1ccc(-c2ccc(Br)cc2)o1
  relative growth: 95.6% (inactive)
Measured here: growth at 30 °C
  relative growth: 86.9%

## Oc1ccc(-c2cccc(-c3ccc(O)cc3)c2)cc1
  relative growth: 97.5% (inactive)
Measured here: growth at 30 °C
  relative growth: 59.9%

## CNC(=O)C1CCN(S(=O)(=O)c2c(C)noc2/C=C/c2cccc(C)c2)CC1
  relative growth: 107% (inactive)
Measured here: growth at 30 °C
  relative growth: 81.4%
